Compounds with a hit are over-represented: about 31% of the library has one in this group of screens.
CYP2C19 inh = blockers of cytochrome P450 2C19 activity – biochemical, luminescence, ADME assay, primary screen | P33261 | CYP2C19 Supersomes, luciferin-H EGE luminescence, 30 min | inhibition, % at 5 µM | 96,000 tested, 21% active | AID 778, 2007;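 active means CYP2C19 inhibition above a set limit at 5 µM in the primary screen, cut at about 50% in these data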;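 further: plate controls were negative control wells for no effect and 2.5 mM tranylcypromine positive control for full effect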
Target sequence (P33261 whole entry, looked up): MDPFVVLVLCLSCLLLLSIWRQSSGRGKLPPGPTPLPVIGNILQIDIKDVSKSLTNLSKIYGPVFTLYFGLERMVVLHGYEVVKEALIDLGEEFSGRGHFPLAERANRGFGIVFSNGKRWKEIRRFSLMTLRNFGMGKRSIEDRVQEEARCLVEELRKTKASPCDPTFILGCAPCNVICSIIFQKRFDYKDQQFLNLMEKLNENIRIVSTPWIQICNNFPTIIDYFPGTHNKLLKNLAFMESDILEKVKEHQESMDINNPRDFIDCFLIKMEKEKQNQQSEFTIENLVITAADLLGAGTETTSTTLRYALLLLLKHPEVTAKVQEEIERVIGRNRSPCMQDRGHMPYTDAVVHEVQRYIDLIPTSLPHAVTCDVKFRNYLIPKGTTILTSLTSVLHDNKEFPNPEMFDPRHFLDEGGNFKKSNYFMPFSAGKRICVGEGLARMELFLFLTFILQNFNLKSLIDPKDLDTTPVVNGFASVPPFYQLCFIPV
CYP2C9 inh = blockers of cytochrome P450 2C9 activity – biochemical, luminescence, ADME assay, primary screen; CYP2C9 Supersomes, luciferin-H conversion; P11712; 96,000 tested, 20% active; inhibition, % at 5 µM;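 active means blocking of liver enzyme CYP2C9 beyond about 50% at 5 µM, limit read from the data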
CYP2C9 act = human CYP2C9 activators, primary screen, biochemical, luminescence; AID 1024, 2008; 96,000 tested, 1.4% active; activation factor at 5 µM; recombinant CYP2C9, luciferin-H conversion; hits give high values; factor 1 = untreated enzyme, 0 = blocked;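 active means activation factor of 2 or more for CYP2C9 at a 5 µM dose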;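 further: 0 = sulfaphenazole-blocked wells and 1 = vehicle-only wells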
CYP2C19 activ = human CYP2C19 activators, primary screen, biochemical, luminescence | Cytochrome P450 2C19 (Homo sapiens), P33261 | recombinant CYP2C19, luciferin-H EGE luminescence; hits give high values; 0 = fully inhibited enzyme, 1 = untreated enzyme | activation factor at 5 µM | 96,000 tested, under 10 active;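 active means activation factor of at least 2 at 5 µM in the primary screen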;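 further: 0 = wells with 2.5 mM tranylcypromine and 1 = vehicle-only wells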
* hit, by the source's call.

SMILES	CYP2C19 inh	CYP2C9 inh	CYP2C9 act	CYP2C19 activ
O=C(NCCCCc1ccccc1)C12CN(Cc3ccccc3)CC1C(c1cccc([N+](=O)[O-])c1)=NO2 (stereo not drawn)	16.8	13.2	0.9	0.8
Cc1ccccc1Nc1nc(N)nc(COC(=O)C(NC(=O)c2ccco2)C(C)C)n1 (stereo not drawn)	30.9	58.9*	0.4	0.7
CCOC(=O)c1ccc(N2C(=O)C=CC2=O)cc1	-13.1	-55.5	1.6	1.1
CSC1=C(C#N)C(c2ccccc2Cl)C2=C(N1)c1ccccc1C2=O (stereo not drawn)	53.4*	47.3	0.5	0.5
COc1ccc(CN2C(=O)c3cccnc3C2Nc2ccc(C)cc2)cc1 (stereo not drawn)	63.4*	62.7*	0.4	0.4
Cc1cccc(C)c1N1CCN(c2nc(N(C)C)oc(=O)c2C#N)CC1	94.6*	73.5*	0.3	0.1
Cc1ccccc1CN(c1ccc(C(=O)NCCC2=CCCCC2)cc1)S(C)(=O)=O	7.4	13.4	0.9	0.9
CC(C)CCn1c(SCc2ccc(Cl)cc2)nc2c1c(=O)[nH]c(=O)n2C	51.4*	78.8*	0.2	0.5
Cc1onc(-c2c(F)cccc2Cl)c1C(=O)NCc1ccccn1	55.7*	32.0	0.7	0.4
CC(C)CC(=O)c1c[nH]c(C(=O)NCc2cccs2)c1	11.0	20.0	0.8	0.9
Cc1cc(C(=O)Nc2sc3c(c2C#N)CCC(C)C3)no1 (stereo not drawn)	5.5	75.7*	0.2	0.9
Cc1cc(N(C)C)c(C#N)c(N2CCOCC2)n1	-3.7	-16.6	1.2	1
Cc1ccc2[nH]c3c(c2c1)CN(C(=O)CN1CCSCC1)CC3	50.9*	15.4	0.8	0.5
Cc1c(C(=O)N2CCOCC2)oc2ccc(S(=O)(=O)N3CCCCCC3)cc12	0.3	18.9	0.8	1
CCN(C(=O)c1sc(N)c(C#N)c1C)C1CCCCC1	59.3*	-5.3	1.1	0.4
O=C(/C=C/c1ccccc1)NCCSc1ccc(Cl)cc1	14.9	-53.0	1.5	0.9
CCCCNC(=O)c1cc2nc3c(c(C(F)(F)F)n2n1)CCc1ccccc1-3	3.1	20.6	0.8	1
CCOC(=O)c1c(C(=O)OCC)c(C)n(N2C(=O)CSC2=S)c1C	43.7	53.0*	0.5	0.6
O=C(CCn1c(=O)[nH]c2ccsc2c1=O)N1CCc2ccccc2C1	19.3	5.9	0.9	0.8
COc1ccc(CCC(=O)N2CCc3ccccc32)cc1	59.7*	-2.3	1	0.4
CCS(=O)(=O)Nc1ccc(Cc2ccc(NS(=O)(=O)CC)cc2)cc1	69.6*	86.6*	0.1	0.3
CC(CCc1ccco1)NC(=O)Cn1nc(Cc2ccncc2)c2ccccc2c1=O (stereo not drawn)	84.5*	86.2*	0.1	0.2
Cc1cc(C)cc(Oc2nc(-c3ccccc3)cc(C)c2S(C)(=O)=O)c1	51.7*	88.7*	0.1	0.5
CCCCCn1c(C(C)NC(=O)CCC)nc2ccccc21 (stereo not drawn)	-1.2	9.1	0.9	1
CCOC(=O)C1=C(C)NC(=O)C(C(N)=O)C12CCCC2 (stereo not drawn)	-5.0	13.5	0.9	1.1
SMILES	CYP2C19 inh	CYP2C9 inh	CYP2C9 act	CYP2C19 activ
N#Cc1c(N)nc2c3c(sc(=N)c2c1N)NC(=O)CC3c1c(F)cccc1Cl (stereo not drawn)	-14.1	-4.2	1	1.1
CC(C)OC(=O)c1c(F)c(F)c(N2CCOCC2)c(F)c1F	50.8*	-1.9	1	0.5
CSC(=O)CC(=O)NC(=O)c1ccccc1	0.6	47.6	0.5	1
Cc1ccc(-c2nc3nc4ccccc4nc3n2Cc2ccco2)cc1	1.2	24.2	0.8	1
O=C(COC(=O)c1cnccn1)c1ccccc1	8.5	81.7*	0.2	0.9
Cc1ccc(CN2C(=O)CCC2C(=O)NCc2cccnc2)cc1 (stereo not drawn)	18.6	3.2	1	0.8
COc1ccc(C(=O)CC(Nc2ccc([N+](=O)[O-])cc2)c2ccc(Cl)cc2)cc1 (stereo not drawn)	66.6*	78.1*	0.2	0.3
COc1cc(S(=O)(=O)N2CCCCC2)ccc1NC(=O)Cc1ccccc1	-24.5	49.7	0.5	1.2
O=C(CSc1nnc(CNC(=O)c2c(F)cccc2Cl)o1)NCc1ccc2c(c1)OCO2	-6.3	5.3	0.9	1.1
N#CCCN1CCN(C(CNS(=O)(=O)c2ccc(Cl)cc2)c2ccccc2)CC1 (stereo not drawn)	89.6*	12.3	0.9	0.1
CCC(C)[C@H](NC(=O)NC1CCCc2ccccc21)C(=O)O (stereo partly drawn)	5.5	28.2	0.7	0.9
O=C(Nc1ncc(Br)s1)C1CCCN1S(=O)(=O)c1cccc2cccnc12 (stereo not drawn)	14.3	40.0	0.6	0.9
O=C(NC(C(=O)c1ccccc1)N1CCCCC1)c1ccccc1 (stereo not drawn)	76.7*	98.8*	0	0.2
O=C1C(c2ccncc2)=C(O)c2ccccc21	49.7	92.4*	0.1	0.5
CC(C)(C)NC(=O)C(c1ccncc1)N(C(=O)c1csnn1)C1CC1 (stereo not drawn)	15.7	-4.4	1	0.8
CC(C)(C)n1nnnc1C(c1ccc(C(F)(F)F)cc1)N(Cc1ccccc1)Cc1ccco1 (stereo not drawn)	34.2	5.4	0.9	0.7
COc1ccc(-c2nnc(CSc3nnc(-c4ccncc4)n3C3CCCCC3)o2)cc1OC	17.3	27.1	0.7	0.8
Cc1ccc(C)c(-c2cc(C(=O)Nc3nccs3)c3ccccc3n2)c1	11.9	49.1	0.5	0.9
COc1ccc(CCNS(=O)(=O)c2ccc(S(=O)(=O)N3CCCC3)cc2)cc1OC	35.8	56.6*	0.4	0.6
Cc1c(NC(=O)C2CCCN2S(=O)(=O)c2ccc(Cl)cc2)c(=O)n(-c2ccccc2)n1C (stereo not drawn)	-15.3	-17.5	1.2	1.2
Cc1cc(NC(=O)CSc2nc3ccc(Cl)cc3[nH]2)no1	40.0	62.1*	0.4	0.6
Cc1cc(C)n(-c2nc(SCC(=O)NCC3CCCO3)c3c4c(sc3n2)CCCC4)n1 (stereo not drawn)	63.4*	85.0*	0.2	0.4
C=CCn1c(NC(=O)c2ccco2)c(S(=O)(=O)c2ccccc2)c2nc3ccccc3nc21	21.2	66.2*	0.3	0.8
Cc1cc(NC(=O)NC2CCCN2S(=O)(=O)c2ccc(Cl)cc2)no1 (stereo not drawn)	80.0*	60.5*	0.4	0.2
O=C(NCc1cn2ccccc2n1)c1ccc(Br)o1	29.5	40.1	0.6	0.7
SMILES	CYP2C19 inh	CYP2C9 inh	CYP2C9 act	CYP2C19 activ
Cc1ccc(-c2cc(-c3ccc(C)o3)nc(N)c2C#N)cc1	10.4	27.7	0.7	0.9
Cc1cccc(NC(=O)c2cccnc2)c1	7.3	1.3	1	0.9
O=C(Cn1cccc1C(=O)c1ccccc1)NCc1cccs1	73.2*	1.5	1	0.3
O=C(COc1ccc(Br)cc1)N1CCN(c2ccccc2)CC1	70.6*	36.7	0.6	0.3
CCOC(=O)c1sc(=S)n(-c2cccc(C(F)(F)F)c2)c1SC	0.7	60.7*	0.4	1
CCCNS(=O)(=O)c1ccc(CCC(=O)Nc2ccc3c(c2)OCO3)cc1	94.8*	81.8*	0.2	0.1
COc1ccccc1/C=N/N(C(C)=O)c1nc(-c2ccc(F)cc2)cs1	24.4	28.7	0.7	0.8

From PubChem BioAssay
